Measurements from PubChem BioAssay (EPA / NIEHS).
“And” between values parts separate entries of the source, which are not always exact repeats. Equal entries are not always repeated. Inconclusive results are not listed. Some structures have more than one record in an assay (separate samples or runs), and their calls can disagree. The source made the active and inactive calls. How the source made its calls, unless noted: active means hit-call score of the fitted dose curve at least 0.9, where 1 is the maximum; inconclusive means response in the unintended direction; inactive means score below 0.9.

Legend:
[1] = molecular target: mouse Estrogen Receptor alpha (Era), Esr1 (gene 13982) (UniProt P19785); test: NVS_NR_mERa: NovaScreen (NVS) Nuclear Receptor Binding Assay for mouse Estrogen Receptor alpha (Era) (AID 2283378);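 further: hit means loss of bound radioligand signal relative to DMSO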
How it was run: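 Test chemicals competed against a specific radioligand for binding to cell-free mouse Era. Duplicate wells at 25 uM were read 18 hours later by filter-based radiodetection, with loss of signal against DMSO scored as activity.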

[2] = molecular target: Estrogen receptor (Homo sapiens) (UniProt P03372); test: OT_ERa_GFPERaERE_0480: Odyssey Thera (OT) 8-hour HeLa Transcription Induction Assay for Estrogen Receptor (AID 2283381; active means hit-call score of the fitted dose curve at least 0.9, where 1 is the maximum; inactive means score below 0.9)
How it was run: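 HeLa cells expressing GFP reporter under estrogen response element, imaged 8 h after dosing. GFP induction quantified by high-content fluorescence microscopy image analysis; gain of signal fitted versus DMSO.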

[3] = molecular target: Estrogen receptor (Homo sapiens) (UniProt P03372); test: OT_ERa_GFPERaERE_0120: Odyssey Thera (OT) 2-hour HeLa Transcription Induction Assay for Estrogen Receptor (AID 2283382)
How it was run: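 HeLa cells were dosed for 2 h, then GFP reporter induction was quantified by fluorescence microscopy with high-content image analysis. Gain of signal fitted against DMSO baseline.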

[4] = molecular target: Retinoic acid receptor RXR-alpha (Homo sapiens) (UniProt P19793); test: OT_NURR1_NURR1RXRa_0480: Odyssey Thera (OT) 8-hour HEK293T Protein Complementation Assay for Nurr1/retinoid X receptor (RXR) (AID 2283385)
How it was run: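 HEK293T cells expressing Nurr1 and RXRα fused to reporter fragments (protein-fragment complementation); fluorescence measured 8 h after dosing. Gain of signal fitted relative to DMSO.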

[5] = molecular target: human Norepinephrine Transporter (NET), SLC6A2 (gene 6530) (UniProt P23975); test: NVS_TR_hNET: NovaScreen (NVS) Transporter Assay for human Norepinephrine Transporter (NET) (AID 2283377);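 on AC50: displacement of radioligand from human NET seen as loss of scintillation signal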
How it was run: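 Cell-free radioligand binding using CHO-derived membrane protein expressing human NET, read by filter scintillation counting 1 h after dosing; loss of signal vs DMSO. Initial duplicate screen at 25 uM, actives retested in concentration series.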

[6] = molecular target: Estrogen receptor beta (Homo sapiens) (UniProt Q92731); test: OT_ER_ERbERb_1440: Odyssey Thera (OT) 24-hour HEK293T Protein-Complementation Assay for Estrogen Receptor-beta/-beta Homodimer (AID 2283380);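 further: scored as signal increase over DMSO baseline for both agonists and antagonists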
How it was run: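 HEK293T cells stably expressing ER beta LBD (aa 310-547) homodimer fragment-complementation reporter, dosed 24 h. Cells formaldehyde-fixed, Draq5-stained; gain in nuclear (agonist) or nuclear plus cytoplasmic (antagonist) fluorescence versus DMSO read by laser scanning cytometry.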

[7] = molecular target: Bile acid receptor (Homo sapiens) (UniProt Q96RI1); test: OT_FXR_FXRSRC1_1440: Odyssey Thera (OT) 24-hour HEK293T Protein-Complementation Assay for Farnesoid X receptor/SRC-1 Co-activator (AID 2283384)
How it was run: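 HEK293T cells, 24 h after chemical dosing. FXR–SRC-1 coactivator interaction read as fluorescence from protein-fragment complementation of a split reporter. Gain of signal fitted against DMSO baseline.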

[8] = molecular target: Bile acid receptor (Homo sapiens) (UniProt Q96RI1); test: OT_FXR_FXRSRC1_0480: Odyssey Thera (OT) 8-hour HEK293T Protein-Complementation Assay for Farnesoid X receptor/SRC-1 Co-activator (AID 2283383)
How it was run: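 HEK293T protein-fragment complementation assay: FXR and SRC-1 coactivator are fused to reporter fragments, and their interaction restores a fluorescent reporter. Readout was taken 8 h after dosing, with gain of signal fit relative to DMSO.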

[9] = molecular target: Norway rat Vesicular Monoamine Transporter (VMAT2), neurotransmitter transporter, Slc18a2 (gene 25549) (UniProt Q01827); test: NVS_TR_rVMAT2: NovaScreen (NVS) Transporter Assay for Norway rat Vesicular Monoamine Transporter (VMAT2), neurotransmitter transporter (AID 2283376);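 further: actives lower the bound radioligand signal below the DMSO level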
How it was run: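 Radioligand displacement binding on rat forebrain tissue preparation, filter-based scintillation read-out 1 hour after dosing. Primary screen in duplicate at 25 uM, then concentration series for actives; loss of signal versus DMSO.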

[10] = molecular target: Agonist Androgen Response Element (ARE), AR (gene 367) (UniProt P10275); test: OT_AR_ARELUC_AG_1440: Odyssey Thera (OT) 24-hour CHO-K1 Luciferase Assay for Agonist Androgen Response Element (ARE) (AID 2283379)
How it was run: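 CHO-K1 cells carrying an ARE-driven luciferase reporter were exposed to compounds for 24 h. Luminescence was then read after adding a D-luciferin/ATP mix, and activity was scored as a gain in signal over DMSO vehicle.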

Measured: AC50

Chain of Norway rat Vesicular Monoamine Transporter (VMAT2), neurotransmitter transporter, Slc18a2 (gene 25549) (Q01827 whole entry, looked up): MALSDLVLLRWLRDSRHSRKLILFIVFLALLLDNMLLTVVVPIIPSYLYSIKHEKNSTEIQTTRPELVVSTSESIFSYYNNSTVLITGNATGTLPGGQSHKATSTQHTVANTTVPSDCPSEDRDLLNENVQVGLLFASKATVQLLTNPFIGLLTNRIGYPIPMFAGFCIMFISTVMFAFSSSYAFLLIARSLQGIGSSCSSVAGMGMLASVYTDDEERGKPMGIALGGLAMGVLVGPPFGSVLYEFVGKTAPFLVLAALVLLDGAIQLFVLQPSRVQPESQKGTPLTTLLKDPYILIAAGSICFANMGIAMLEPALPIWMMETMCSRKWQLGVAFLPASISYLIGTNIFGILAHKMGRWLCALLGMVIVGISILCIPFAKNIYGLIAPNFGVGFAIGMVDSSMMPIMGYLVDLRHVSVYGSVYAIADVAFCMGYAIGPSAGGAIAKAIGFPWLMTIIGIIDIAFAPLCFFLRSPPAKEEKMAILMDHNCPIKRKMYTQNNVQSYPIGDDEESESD
Chain of Estrogen receptor beta (Homo sapiens) (Q92731 whole entry, looked up, the tested form may be a part): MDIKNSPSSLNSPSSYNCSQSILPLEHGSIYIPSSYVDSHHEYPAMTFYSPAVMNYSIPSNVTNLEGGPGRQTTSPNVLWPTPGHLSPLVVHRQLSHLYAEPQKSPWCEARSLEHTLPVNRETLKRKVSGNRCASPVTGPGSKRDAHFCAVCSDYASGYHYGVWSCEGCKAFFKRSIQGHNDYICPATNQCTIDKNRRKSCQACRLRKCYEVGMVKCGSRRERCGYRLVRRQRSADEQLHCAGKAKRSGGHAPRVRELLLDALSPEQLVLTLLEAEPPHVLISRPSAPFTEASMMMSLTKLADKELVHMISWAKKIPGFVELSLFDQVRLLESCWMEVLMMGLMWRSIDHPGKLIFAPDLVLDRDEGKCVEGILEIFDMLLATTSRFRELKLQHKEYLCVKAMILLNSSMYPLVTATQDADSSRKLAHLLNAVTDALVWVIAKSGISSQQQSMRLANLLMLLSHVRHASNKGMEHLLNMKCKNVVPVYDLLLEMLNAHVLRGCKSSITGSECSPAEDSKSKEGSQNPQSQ
Chain of mouse Estrogen Receptor alpha (Era), Esr1 (gene 13982) (P19785 whole entry, looked up): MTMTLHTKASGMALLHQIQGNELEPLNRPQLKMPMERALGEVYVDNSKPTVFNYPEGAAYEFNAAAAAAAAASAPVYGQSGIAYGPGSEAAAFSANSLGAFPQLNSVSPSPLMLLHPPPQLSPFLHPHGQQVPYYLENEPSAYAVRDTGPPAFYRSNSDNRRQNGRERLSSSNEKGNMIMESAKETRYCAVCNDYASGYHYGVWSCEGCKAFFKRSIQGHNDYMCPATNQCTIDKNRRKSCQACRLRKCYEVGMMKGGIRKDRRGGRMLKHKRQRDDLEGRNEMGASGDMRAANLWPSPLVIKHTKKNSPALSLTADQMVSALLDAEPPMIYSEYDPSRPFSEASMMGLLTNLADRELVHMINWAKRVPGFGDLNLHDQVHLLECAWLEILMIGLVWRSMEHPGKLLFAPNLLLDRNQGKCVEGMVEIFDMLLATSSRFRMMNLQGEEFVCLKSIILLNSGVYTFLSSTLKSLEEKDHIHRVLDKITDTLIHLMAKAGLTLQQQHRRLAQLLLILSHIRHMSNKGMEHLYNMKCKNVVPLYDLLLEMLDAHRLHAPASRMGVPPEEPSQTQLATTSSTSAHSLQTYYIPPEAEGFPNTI
Chain of human Norepinephrine Transporter (NET), SLC6A2 (gene 6530) (P23975 whole entry, looked up): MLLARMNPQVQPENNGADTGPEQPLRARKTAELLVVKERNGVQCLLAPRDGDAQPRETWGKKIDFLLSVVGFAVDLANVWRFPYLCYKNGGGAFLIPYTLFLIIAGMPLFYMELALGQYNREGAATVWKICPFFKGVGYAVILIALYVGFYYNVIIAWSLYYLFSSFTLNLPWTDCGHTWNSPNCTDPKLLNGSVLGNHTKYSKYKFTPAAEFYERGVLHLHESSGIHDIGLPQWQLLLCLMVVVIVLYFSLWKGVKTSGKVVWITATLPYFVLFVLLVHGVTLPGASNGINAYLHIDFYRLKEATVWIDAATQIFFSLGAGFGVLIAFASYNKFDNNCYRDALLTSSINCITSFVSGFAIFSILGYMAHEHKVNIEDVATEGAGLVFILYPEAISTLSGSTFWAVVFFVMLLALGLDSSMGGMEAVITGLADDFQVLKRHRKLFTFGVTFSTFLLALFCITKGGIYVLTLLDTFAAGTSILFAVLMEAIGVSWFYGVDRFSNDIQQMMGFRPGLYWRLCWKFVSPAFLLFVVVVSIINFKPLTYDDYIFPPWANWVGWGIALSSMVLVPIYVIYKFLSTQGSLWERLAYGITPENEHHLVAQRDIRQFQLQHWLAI
Chain of Agonist Androgen Response Element (ARE), AR (gene 367) (P10275 whole entry, looked up): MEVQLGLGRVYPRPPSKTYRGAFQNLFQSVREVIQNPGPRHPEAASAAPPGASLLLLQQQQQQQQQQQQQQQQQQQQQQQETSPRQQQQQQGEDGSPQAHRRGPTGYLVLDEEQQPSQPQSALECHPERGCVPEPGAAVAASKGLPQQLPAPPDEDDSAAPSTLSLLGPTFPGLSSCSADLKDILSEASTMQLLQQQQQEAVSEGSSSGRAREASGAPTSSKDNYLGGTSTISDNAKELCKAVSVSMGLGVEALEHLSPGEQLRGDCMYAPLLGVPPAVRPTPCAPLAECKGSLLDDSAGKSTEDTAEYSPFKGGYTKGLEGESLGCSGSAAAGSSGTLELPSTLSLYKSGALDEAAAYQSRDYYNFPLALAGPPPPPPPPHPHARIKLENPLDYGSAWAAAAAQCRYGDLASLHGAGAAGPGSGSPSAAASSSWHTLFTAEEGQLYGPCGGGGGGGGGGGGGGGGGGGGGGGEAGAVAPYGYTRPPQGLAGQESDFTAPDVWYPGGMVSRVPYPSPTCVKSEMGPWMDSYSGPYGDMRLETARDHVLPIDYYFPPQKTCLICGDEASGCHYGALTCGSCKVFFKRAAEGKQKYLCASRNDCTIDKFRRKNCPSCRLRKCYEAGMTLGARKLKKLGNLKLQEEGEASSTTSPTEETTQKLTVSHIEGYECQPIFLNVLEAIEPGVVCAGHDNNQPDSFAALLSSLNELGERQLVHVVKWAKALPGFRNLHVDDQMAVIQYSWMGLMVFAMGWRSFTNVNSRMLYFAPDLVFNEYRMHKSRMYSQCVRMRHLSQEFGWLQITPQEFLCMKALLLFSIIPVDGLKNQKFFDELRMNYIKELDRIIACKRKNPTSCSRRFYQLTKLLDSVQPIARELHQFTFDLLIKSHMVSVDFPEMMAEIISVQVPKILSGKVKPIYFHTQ
Chain of Estrogen receptor (Homo sapiens) (P03372 whole entry, looked up): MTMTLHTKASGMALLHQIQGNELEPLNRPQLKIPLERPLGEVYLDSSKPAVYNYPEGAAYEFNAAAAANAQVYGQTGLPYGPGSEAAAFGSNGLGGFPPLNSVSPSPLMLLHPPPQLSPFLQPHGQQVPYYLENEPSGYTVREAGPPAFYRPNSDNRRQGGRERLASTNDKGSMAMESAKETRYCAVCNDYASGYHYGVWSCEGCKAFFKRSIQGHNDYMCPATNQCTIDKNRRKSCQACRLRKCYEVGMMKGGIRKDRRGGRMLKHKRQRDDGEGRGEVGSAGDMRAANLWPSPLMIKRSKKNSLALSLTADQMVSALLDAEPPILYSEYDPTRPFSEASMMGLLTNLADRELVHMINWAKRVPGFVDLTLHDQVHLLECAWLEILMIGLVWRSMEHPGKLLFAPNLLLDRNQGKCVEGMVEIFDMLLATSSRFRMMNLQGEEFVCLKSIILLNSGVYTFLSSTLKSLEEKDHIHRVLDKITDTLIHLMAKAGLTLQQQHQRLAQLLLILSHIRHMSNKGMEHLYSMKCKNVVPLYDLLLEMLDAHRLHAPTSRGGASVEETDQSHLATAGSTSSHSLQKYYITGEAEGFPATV
Chain of Bile acid receptor (Homo sapiens) (Q96RI1 whole entry, looked up, the tested form may be a part): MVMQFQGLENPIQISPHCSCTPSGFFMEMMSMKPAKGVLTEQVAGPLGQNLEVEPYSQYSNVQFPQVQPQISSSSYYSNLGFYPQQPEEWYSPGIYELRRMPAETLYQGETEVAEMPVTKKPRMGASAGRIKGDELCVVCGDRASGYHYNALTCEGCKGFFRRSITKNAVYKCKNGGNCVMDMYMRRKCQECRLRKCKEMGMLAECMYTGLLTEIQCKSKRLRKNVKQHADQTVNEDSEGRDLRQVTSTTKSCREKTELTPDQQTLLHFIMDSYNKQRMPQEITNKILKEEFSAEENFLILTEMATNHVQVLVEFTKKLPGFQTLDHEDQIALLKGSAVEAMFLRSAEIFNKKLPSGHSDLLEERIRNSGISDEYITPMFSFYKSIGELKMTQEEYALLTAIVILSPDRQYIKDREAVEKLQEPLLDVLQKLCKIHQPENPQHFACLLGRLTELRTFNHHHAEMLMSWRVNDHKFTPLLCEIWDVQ
Chain of Retinoic acid receptor RXR-alpha (Homo sapiens) (P19793 whole entry, looked up, the tested form may be a part): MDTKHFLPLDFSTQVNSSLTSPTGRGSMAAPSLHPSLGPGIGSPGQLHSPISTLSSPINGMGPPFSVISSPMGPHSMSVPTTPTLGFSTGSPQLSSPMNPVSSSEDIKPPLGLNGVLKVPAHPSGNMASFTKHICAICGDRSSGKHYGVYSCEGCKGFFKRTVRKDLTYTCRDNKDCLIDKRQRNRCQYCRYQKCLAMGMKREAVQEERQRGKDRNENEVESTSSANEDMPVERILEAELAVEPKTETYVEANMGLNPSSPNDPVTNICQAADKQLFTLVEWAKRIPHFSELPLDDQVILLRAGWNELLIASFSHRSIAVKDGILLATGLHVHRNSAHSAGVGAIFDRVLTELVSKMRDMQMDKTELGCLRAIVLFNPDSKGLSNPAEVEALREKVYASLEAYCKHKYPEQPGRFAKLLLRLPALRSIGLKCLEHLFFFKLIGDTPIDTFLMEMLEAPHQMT

Oc1c(Cl)c(Cl)c(Cl)c(Cl)c1Cl
inactive: [1] | [2] | [3] | [4]

O=C(O)C(F)(F)C(F)(F)C(F)(F)C(F)(F)C(F)(F)C(F)(F)C(F)(F)C(F)(F)F
inactive: [5] | [1] | [6] | [3] | [7] | [4]

O=NN(c1ccccc1)c1ccccc1
active: [5] 14 µM
inactive: [2] | [3] | [8] | [7] | [4]

Cc1cc2c3c(c1)C(c1ccccc1)=N[C@@H](NC(=O)c1ccncc1)C(=O)N3CC2
active: [8] 20.8 µM | [7] 32.8 µM | [4] 62 µM
inactive: [9] | [6] | [3] | [4]

CCOC(=O)C(O)(c1ccc(Cl)cc1)c1ccc(Cl)cc1
active: [5] 15.5 µM
inactive: [1] | [10] | [6] | [3]

NS(=O)(=O)C(F)(F)C(F)(F)C(F)(F)C(F)(F)C(F)(F)C(F)(F)C(F)(F)C(F)(F)F
inactive: [1] | [10] | [6] | [4]
active: [2] 42 µM | [3] 23.7 µM | [8] 79.1 µM | [7] 84.4 µM | [4] 83.3 µM

CC(c1ccc(O)cc1)(c1ccc(O)cc1)c1ccc(O)cc1
inactive: [4]
active: [1] 0.768 µM | [3] 2.96 µM

Nn1cnnc1
inactive: [6] | [2] | [3]
active: [9] 10.9 µM

CCC(=O)O[C@H]1CC[C@H]2[C@@H]3CCC4=CC(=O)CC[C@]4(C)[C@H]3CC[C@]12C
inactive: [1] | [6] | [3] | [4]
active: [10] 3.34 nM and 0.907 nM and 1.93 nM | [6] 12.7 µM and 3.36 µM and 12.8 µM | [4] 42.7 µM and 57.9 µM

Cc1cc(-c2ccc(N)c(C)c2)ccc1N
inactive: [1] | [2] | [3] | [4]
active: [1] 0.999 µM | [2] 37.2 µM | [3] 50 µM

Cc1ccc(O)c(C)c1
inactive: [6] | [3] | [4]
active: [5] 11.5 µM

CC(C)C(=O)OCC(C)(C)C(OC(=O)C(C)C)C(C)C (centres undefined)
inactive: [5] | [1] | [6] | [3]

C=CC(=O)NCNC(=O)C=C
inactive: [1] | [6] | [3] | [4]

CCCCCCCCCc1ccc(O)cc1
active: [6] 12.5 µM and 12.1 µM | [4] 50 µM
inactive: [1] | [3] | [4]

CC(C)(O)C(=O)Nc1ccc([N+](=O)[O-])c(C(F)(F)F)c1
active: [1] 2.7 µM
inactive: [1] | [10] | [6] | [2] | [3] | [4]

CCCCCCCCCC[N+](C)(C)CCCCCCCCCC
active: [9] 13.4 µM | [5] 1.46 µM | [1] 5.55 µM | [2] 17.1 µM | [3] 16.1 µM
inactive: [8] | [7]
